This excerpt belongs to a sample that is enriched for hits.
Tgondii IFNg: T. gondii growth inhibition under IFN-gamma; activity change, negative = inhibition, % (test concentration not listed); 69,000 tested, 3.8% active; Toxoplasma gondii growth in IFN-gamma-treated host cells; active compounds read low; in the data active = activity change below about -70%, passing the limit was not always enough;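 also: host cells are HeLa cells infected with Toxoplasma gondii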
* marks the source's active call; other numbers are inactive results; i = inactive; ! = not active in a repeat.

SMILES | Tgondii IFNg
Cc1ccc(S(=O)(=O)NCc2ccccc2)cc1 | 14
C[C@@H]1CCCCO[C@@H](CN(C)Cc2ccc(Cl)c(Cl)c2)[C@H](C)CN([C@H](C)CO)C(=O)c2cc(NS(=O)(=O)c3cccs3)ccc2O1 | -54
COc1cc(N2CCCC(CO)(Cc3cccc(Cl)c3)C2)ncn1 (configuration not stated) | -64
c1csc(-c2nc(N3CCCCC3)ncc2-c2ccncc2)c1 | -98*
COc1cccc(S(=O)(=O)Nc2ccc3c(c2)C(=O)N(C)C[C@H](OC)[C@@H](C)CN(Cc2ccccc2F)[C@H](C)CO3)c1 | -6
COc1ccc(CN2CC3(COC(C(=O)CCN4CCOCC4)C3)c3ccccc32)cc1 (configuration not stated) | -36
COCCNC(=O)C[C@@H]1CC[C@@H]2[C@H](COc3ccc(NS(=O)(=O)c4ccc(Cl)cc4)cc3C(=O)N2C)O1 | 7
Cc1ccc2c(c1)NC1(CCN(S(=O)(=O)c3ccc(C)c(C)c3)CC1)c1cccn1-2 | 29
CSc1nsc(SCC(=O)Nc2ccc(C)cc2)n1 | 99
Cc1cc(C)cc(NC(=O)CN2C(=O)CCc3cc(S(=O)(=O)N4CCC(C)CC4)ccc32)c1 | 19
O=C(O)CCCNC(=O)c1ccc2c(c1)OCCO2 | -32
Cc1oc(-c2ccc(NC(=O)Cc3cccc(F)c3)cc2)nc1Cn1cccn1 | -87*
Fc1ccc(N2CCCN(Cc3cnc(-c4ccco4)nc3)CC2)cc1 | 20
OC1CCCN(c2ccnc(N3CC(c4cccnc4)C3)n2)C1 (configuration not stated) | 2
O=c1[nH]c(=O)n([C@H]2C[C@H](O)[C@@H](CO)O2)cc1F | -94*
COc1ccc(CN(Cc2ccnc(N3CCOCC3)n2)CC2CCCO2)cc1 (configuration not stated) | -1
Cc1cc(C)cc(N2CCN(Cc3ccccc3OCCO)CC2=O)c1 | 4
Cc1ccc(C(C)NC(=O)c2cc(CN3CCC(O)CC3)on2)cn1 (configuration not stated) | 1
CC1=C(C(=O)NCCCN2CC(C)CC(C)C2)C2(CCCCCC2)OC1=O (configuration not stated) | 58
COCCN1CC[C@@]2(CN(Cc3ccco3)C[C@H]2c2ccccc2)C1=O | -11
Fc1ccc(NC(=S)NCCC2=CCCCC2)cc1 | 43
O=C(Cn1c(=O)cc(C(=O)N2CCCC2)c2ccccc21)Nc1ccc(F)c(Cl)c1 | 7
C1CCC(c2nc(CN3CCCCC3CCN3CCOCC3)no2)C1 (configuration not stated) | 6
COc1cc(OC)c(NC(=O)Nc2ccc(-c3nc(-c4ccccc4)co3)cc2)cc1Cl | -85*
c1ccc2c(N3CCN(Cc4cccc5nccnc45)CC3)ncnc2c1 | -17
SMILES | Tgondii IFNg
Cc1cccc(-n2cc(-c3ccnc(NC(C)Cc4ccncc4)n3)cn2)c1 (configuration not stated) | -51
COc1ccc(-n2c(C)c3c(OC)cccc(=O)c3c2C)cc1 | -6
O=C(CSc1nc2ccccc2n1Cc1ccccc1F)NCc1cccs1 | -5
CCOc1ccc(C2c3[nH]c4ccccc4c3CCN2C(=O)c2ccc(C)cc2)cc1 (configuration not stated) | -95*
Cc1c(CN(C)c2ccc(-c3nccn3C)nn2)[nH]c2ccccc12 | -96*
Nc1ccc(OCCN2CCCCCC2)cc1 | 10
Cc1nc(-c2ccc(Cl)cc2)sc1CCNC(=O)C(=O)Nc1ccc(F)cc1 | 72
CC(C)n1c(C(=O)N2CCN(c3ccncc3)CC2)cc2c1c1ccccc1n2C | -58
COc1ccc(CN2C[C@@H]3CC[C@@](O)(c4ncccc4C)[C@@H]3C2)cc1 | -51
CCN1c2cc(C)ccc2-n2cccc2C12CCN(S(=O)(=O)Cc1ccccc1)CC2 | -67
CCOC(=O)c1c(NC(=O)CSc2nc(C)cc(C)n2)sc2c1CCC2 | -44
Cc1cccc(CN2CCN(Cc3cccc4cnccc34)CC2)c1 | -10
Cc1ccccc1S(=O)(=O)N1[C@H](C#N)[C@@H](c2ccccc2-c2cccc(F)c2)[C@@H]1CO | -9
CC(C)c1nc(CN(C)C(=O)CCc2cn3ccccc3n2)cs1 | -35
Cc1cc(C)n(Cc2nc(-c3ccc(NC(=O)c4ccc(C)c(C)c4)cc3)oc2C)n1 | -88*
CN1C[C@H]2[C@H](C(=O)Nc3ccccc3)CCS(=O)(=O)[C@H]2C1 | 100
O=C(Nc1ccc(F)cc1)c1c(O)c2cccnc2n(-c2cccc(F)c2)c1=O | 60
CN1CCN(C2=Nc3cc(Cl)ccc3Nc3ccccc32)CC1 | -95*!
CS(=O)(=O)NC1CCN(Cc2ncc[nH]2)CC1 | 4
CC(C)(C)c1ccc(S(=O)(=O)N2CCc3nc(-c4ccccc4)sc3C2)cc1 | 8
COc1ccccc1OCCN(C)C(=O)c1cnc(C(C)(C)C)nc1 | 31
COc1cccc(OC(C)C(=O)NCc2cccc(-c3nn(C)cc3-c3ccncc3)c2)c1 (configuration not stated) | -114*
O=C(Nc1ccc(Cl)cc1)Nc1ccc(Cl)c(C(F)(F)F)c1 | -77*
Cn1cc(C(CNC(=O)Nc2ccccc2)c2cccnc2)c2ccccc21 (configuration not stated) | i
COC1COC2(CCN(C(=O)C3CC(F)(F)C3)CC2)C1 (configuration not stated) | 34
SMILES | Tgondii IFNg
CC(C)OCCN1CCN(C(=O)C23CC4CC(C2)CC(n2cncn2)(C4)C3)CC1 | 7
O=C(N1CCOCC1)N1CCC2(CC1)NCCn1c(-c3ccc(F)cc3)cnc12 | -36
CC(C)N1CCNC(=O)C1CC(=O)N(C)Cc1nc2ccccc2[nH]1 (configuration not stated) | -1
CCOc1ccccc1C(=O)NC(Nc1ccccn1)(C(F)(F)F)C(F)(F)F | 58
O=C(NC1CC1)c1nc(C(=O)N2CCN(c3ccc(F)cc3)CC2)cs1 | -24
Cc1c(C(=O)N2CCc3ccccc3C2)oc2ccc3c(c12)C(=O)CC1(CCCCC1)O3 | -22
CC1CN(c2ccc(NC(=S)N3CCSCC3)cc2)CC(C)O1 (configuration not stated) | 34
COC(=O)c1sc(-c2cccs2)cc1NS(=O)(=O)c1ccsc1C(=O)OC | -85*
Cn1c(=O)c2[nH]cnc2n(C)c1=O | 112
Cc1cc(Cc2c(F)cccc2F)cc(C2CCN(C(=O)CC3CCCCO3)CC2)n1 (configuration not stated) | -20
O=C1CCc2cc(NC(=O)c3ccc4nc[nH]c4c3)ccc2N1 | 74
CCOC(=O)N1CCN(C(=O)c2ccc(N3CCC(NCc4cccs4)CC3)cc2)CC1 | -2
CO[C@@H]1CN(C)C(=O)c2ccc(NC(=O)Nc3cc(F)ccc3F)cc2OC[C@H](C)N(C(=O)c2ccccn2)C[C@@H]1C | 2
CCCCN(C1CCN(C(C)=O)CC1)S(=O)(=O)c1ccc2[nH]c(=O)ccc2c1 | 87
Cc1ccccc1CN1C[C@@H]2c3nc(N4CCCC(C)C4)ncc3CS(=O)(=O)[C@H]2C1 (some centres not stated) | -86*

Compound activity (PubChem)
